Laboratory results from PubChem BioAssay AID1159580 (chemical genetic matrix, 2015).
Where “and” joins values, the source holds several entries; their conditions need not be identical. Identical values can stand only once. About 2,000 (36%) of roughly 5,500 compounds were called active. About 18% were inconclusive and are not listed. Rule as the data show it: active = normalized growth mostly below about 0.91 (no sharp cut-off); inconclusive = no clear call, values can overlap the other calls; inactive = mostly above about 0.92. This is one part of the list.

Experiment: chemical genetic growth profiling, strain panel (AID 1159580);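 also: tested at 20 µM; growth read once vehicle control cultures reached saturation at 30 °C; 1 = growth at the plate median or of vehicle wells; lower values mean less growth of the strain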
Conditions: S. cerevisiae deletion strains, growth OD

Measured: normalized growth

CC(C)[N+](C)(CCOC(=O)C1c2ccccc2Oc2ccccc21)C(C)C
inactive: locus YAL013W, strain DEP1, stronger effect = lower value 1.01 | locus YAL021C, strain ccr4, stronger effect = lower value 1.01 | locus YAL026C, strain drs2, stronger effect = lower value 1.03 | locus YAL030W, strain snc1, stronger effect = lower value 1.02 | locus YAL040C, strain CLN3, stronger effect = lower value 1.01 | locus YBL061C, strain skt5, stronger effect = lower value 0.989 | locus YBR009C, strain hhf1, stronger effect = lower value 0.997 | locus YBR021W, strain FUR4, stronger effect = lower value 1.02 | locus YBR023C, strain chs3, stronger effect = lower value 1.02 | locus YBR171W, strain sec66, stronger effect = lower value 1.01 | locus YBR229C, strain ROT2, stronger effect = lower value 0.997 | locus YBR231C, strain swc5, stronger effect = lower value 1.01 | locus YBR279W, strain paf1, stronger effect = lower value 0.99 | locus YCL011C, strain gbp2, stronger effect = lower value 1.01 | locus YCL016C, strain dcc1, stronger effect = lower value 1.01 | locus YCL029C, strain bik1, stronger effect = lower value 1.01 | locus YCL061C, strain MRC1 (second series), stronger effect = lower value 1.01 | locus YCL069W, strain vba3, stronger effect = lower value 0.993 | locus YCR088W, strain abp1, stronger effect = lower value 1.01 | locus YDL005C, strain med2, stronger effect = lower value 1.02 | locus YDL035C, strain GPR1, stronger effect = lower value 1.01 | locus YDL040C, strain nat1, stronger effect = lower value 0.996 | locus YDL074C, strain BRE1, stronger effect = lower value 1.02 | locus YDL101C, strain DUN1, stronger effect = lower value 1 | locus YDL134C, strain PPH21, stronger effect = lower value 1 | locus YDL185W, strain tfp1, stronger effect = lower value 1 | locus YDL192W, strain arf1, stronger effect = lower value 1.01 | locus YDR001C, strain nth1, stronger effect = lower value 0.996 | locus YDR069C, strain doa4, stronger effect = lower value 1 | locus YDR101C, strain arx1, stronger effect = lower value 0.997 | locus YDR137W, strain rgp1, stronger effect = lower value 1.01 | locus YDR150W, strain NUM1, stronger effect = lower value 1.01 and 1 | locus YDR159W, strain sac3, stronger effect = lower value 0.987 | locus YDR162C, strain NBP2, stronger effect = lower value 1.02 | locus YDR195W, strain ref2 0.976 | locus YDR297W, strain sur2, stronger effect = lower value 0.999 | locus YDR318W, strain mcm21, stronger effect = lower value 1.01 | locus YDR334W, strain swr1, stronger effect = lower value 1 | locus YDR335W, strain msn5, stronger effect = lower value 1.01 | locus YDR363W, strain ESC2, stronger effect = lower value 1.05 | locus YDR388W, stronger effect = lower value 1.01 | locus YDR392W, strain spt3, stronger effect = lower value 0.98 | locus YDR502C, strain sam2, stronger effect = lower value 1 | locus YEL003W, strain gim4, stronger effect = lower value 1 | locus YEL037C, strain rad23, stronger effect = lower value 0.995 | locus YEL061C, strain CIN8 (second series), stronger effect = lower value 0.995 | locus YEL061C, strain CIN8, stronger effect = lower value 1.01 | locus YER002W, strain NOP16, stronger effect = lower value 1.02 | locus YER015W, strain faa2, stronger effect = lower value 1.01 | locus YER016W, strain bim1, stronger effect = lower value 1.01 | locus YER110C, stronger effect = lower value 1 | locus YER111C, strain swi4, stronger effect = lower value 0.993 | locus YER155C, strain BEM2 (second series), stronger effect = lower value 0.955 | locus YER155C, strain BEM2, stronger effect = lower value 1.01 | locus YER167W, strain BCK2, stronger effect = lower value 1.01 | locus YFR010W, strain ubp6, stronger effect = lower value 0.994 | locus YGL078C, strain dbp3, stronger effect = lower value 1.01 | locus YGL086W, strain mad1, stronger effect = lower value 0.998 | locus YGL167C, strain pmr1, stronger effect = lower value 0.997 | locus YGL173C, strain kem1, stronger effect = lower value 1 | locus YGL227W, strain vid30, stronger effect = lower value 1.02 | locus YGL240W, strain doc1, stronger effect = lower value 0.983 | locus YGL248W, strain PDE1, stronger effect = lower value 0.997 | locus YGL253W, strain hxk2, stronger effect = lower value 1.02 | locus YGR078C, strain PAC10, stronger effect = lower value 1 and 1.01 | locus YGR135W, strain pre9, stronger effect = lower value 1.01 | locus YGR229C, strain SMI1, stronger effect = lower value 1.02 | locus YGR252W, strain gcn5, stronger effect = lower value 0.956 | locus YHR013C, strain ard1, stronger effect = lower value 1.04 | locus YHR027C, strain rpn1, stronger effect = lower value 1.01 | locus YHR030C, strain SLT2, stronger effect = lower value 1 and 1.05 | locus YHR079C, strain IRE1 (second series), stronger effect = lower value 1.01 | locus YHR079C, strain IRE1, stronger effect = lower value 1.05 | locus YHR094C, strain hxt1, stronger effect = lower value 1 | locus YHR129C, strain ARP1, stronger effect = lower value 1 | locus YHR142W, strain chs7, stronger effect = lower value 0.994 | locus YHR200W, strain rpn10, stronger effect = lower value 1.01 | locus YIL066C, strain RNR3, stronger effect = lower value 1.01 | locus YIL073C, strain SPO22, stronger effect = lower value 1.03 | locus YIL125W, strain kgd1, stronger effect = lower value 1.01 | locus YIR030C, strain dcg1, stronger effect = lower value 1.01 | locus YJL092W, strain hpr5, stronger effect = lower value 1 | locus YJL095W, strain BCK1 (second series), stronger effect = lower value 1.01 | locus YJL095W, strain BCK1, stronger effect = lower value 0.996 and 1.01 | locus YJL115W, strain asf1, stronger effect = lower value 1 | locus YJL129C, strain trk1, stronger effect = lower value 1.01 | locus YJL134W, strain LCB3, stronger effect = lower value 1.01 | locus YJL154C, strain vps35, stronger effect = lower value 1.01 | locus YJL164C, strain tpk1, stronger effect = lower value 0.995 | locus YJL166W, strain qcr8, stronger effect = lower value 0.98 | locus YJL168C, strain set2, stronger effect = lower value 1 | locus YJL187C, strain SWE1 (second series), stronger effect = lower value 1 | locus YJR043C, strain POL32, stronger effect = lower value 1 | locus YJR066W, strain TOR1, stronger effect = lower value 0.985
